Source: PubChem BioAssay (Tox21)
Several values for one entry are separate records, joined by “and”; a condition that tells them apart may be missing. Equal entries are not always repeated. Inconclusive results are not listed. The source holds several records for some structures; these can differ, active in one and inactive in another. Activity calls are given as the source filed them. The call rests on the fitted dose curve.

experiment: qHTS assay for small molecule agonists of the p53 signaling pathway - cell viability (AID 651633); details: p53RE-bla HCT-116 viability, ATP luminescence, 16 h; series mostly up to 83.3 µM; activity change, negative = cytotoxicity: at the top concentration; further: nearly all actives have a fitted effect of over 30% in size;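 on activity change, negative = cytotoxicity: p53RE-bla HCT reporter cells with a stable beta-lactamase p53 reporter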
From the text: National Center for Advancing Translational Sciences [NCATS]
NIH Chemical Genomics Center [NCGC]
U.S. Environmental Protection Agency [EPA]
National Institutes of Environmental Health Sciences [NIEHS]
National Toxicology Program [NTP]
U.S. Food and Drug Administration [FDA]
p53, a tumor suppressor protein, is activated following cellular insult, including DNA damage and other cellular stresses. The activation of p53 regulates cell fate by inducing DNA repair, cell cycle arrest, apoptosis, or cellular senescence. The activation of p53, therefore, is a good indicator of DNA damage and other cellular stresses. […] The activation of the reporter gene under culture conditions can be detected by fluorescence intensity. This cell line was used to screen the Tox21 compound library in a 1536-well plate format and to identify agonists that activate the p53 signaling pathway.
Tox21 Assay Protocol Summary:
The p53RE-bla cells were dispensed at 4,000 cells/5 ul/well in 1536-well black wall/clear bottom plates using a Multidrop dispenser. After the assay plates were incubated at a 37 C/5% CO2 incubator for 5 hours, 23 nL of compounds dissolved in DMSO, positive controls or DMSO only was transferred to the assay plate by a pin tool. The plates were incubated at 37 C for 16 hours. After 1 uL of LiveBLAzerTM B/G FRET substrate was added using a Flying Reagent Dispenser, the plates were incubated at room temperature for 2 hours, and fluorescence intensity was measured by an Envision plate reader.
For cell viability readout that measures cytotoxicity, 4 ul/well of CellTiter-Glo reagent was added into the assay plates using a Flying Reagent Dispenser. After 30 min incubation at room temperature, the luminescence intensity in the plates was measured using a ViewLux plate reader.
On the % scale 0 is the no-effect control and ±100 the full control effect; potency means the concentration at half of the fitted maximal effect.

Q: For `C=CCCCCCC`, which “activity change, negative = cytotoxicity” value is on record?
A: -8.84% (inactive)

Q: Which “activity change, negative = cytotoxicity” value does the source give for `Cc1c(Cn2ccnc2)c2ccccc2n1CCC(=O)O` here?
A: 20% (inactive)

Q: For `Oc1ccc(O)c2c(O)cccc12`, which “activity change, negative = cytotoxicity” value is on record?
A: 10.1% (inactive)

Q: For `Cc1ncsc1CCO`, which “activity change, negative = cytotoxicity” value is on record?
A: 10.3% (inactive)

Q: Which “activity change, negative = cytotoxicity” value does the source give for `CC/C(=C\C(=N/O)C(N)=O)C(C)[N+](=O)[O-]` (stereo not given) here?
A: 9.23% (inactive)

Q: With `NC(N)=NN=C(/C=C/c1ccc([N+](=O)[O-])o1)/C=C/c1ccc([N+](=O)[O-])o1` as the compound, how does the Potency read?
A: 2.37 µM (active)

Q: With `C=C(C)C(=O)OCCN(C)C` as the compound, how does the “activity change, negative = cytotoxicity” value read?
A: 15.5% [at 95.3 µM] (inactive)

Q: Which “activity change, negative = cytotoxicity” value does the source give for `CCOC(=O)CC(=O)c1cc(F)c(Cl)nc1Cl` here?
A: 4.36% [at 95.3 µM] (inactive)

Q: With `CC(C)(C)C(=O)OCOP(=O)(COCCn1cnc2c(N)ncnc21)OCOC(=O)C(C)(C)C` as the compound, how does the “activity change, negative = cytotoxicity” value read?
A: 14.5% (inactive)

Q: Which “activity change, negative = cytotoxicity” value does the source give for `CN(C(=O)CCCOc1ccc2[nH]c(=O)ccc2c1)C1CCCCC1` here?
A: 11.7% (inactive)

Q: With `O=C(O)C(c1ccc(Cl)cc1)c1ccc(Cl)cc1` as the compound, how does the “activity change, negative = cytotoxicity” value read?
A: -7.68% (inactive)

Q: Which “activity change, negative = cytotoxicity” value does the source give for `CCN(CC)CCOc1ccc2c(c1)C(=O)c1cc(OCCN(CC)CC)ccc1-2` here?
A: 9.15% (inactive)

Q: For `CC1=CC(=O)/C(=C(/C)O)C(=O)O1`, which “activity change, negative = cytotoxicity” value is on record?
A: -12.4% (inactive)

Q: Which “activity change, negative = cytotoxicity” value does the source give for `NCc1ccccc1` here?
A: 22% (inactive)

Q: With `CC(=O)N(O)CCCCCNC(=O)CCC(=O)N(O)CCCCCNC(=O)CCC(=O)N(O)CCCCCN` as the compound, how does the “activity change, negative = cytotoxicity” value read?
A: 15.5% [at 39.1 µM] (inactive)

Q: For `CCCCCC(CO)CCC` (stereo not given), which “activity change, negative = cytotoxicity” value is on record?
A: 20.6% (inactive)

Q: Which “activity change, negative = cytotoxicity” value does the source give for `Cc1occc1S` here?
A: 12.3% (inactive)

Q: For `Cc1ccccn1`, which “activity change, negative = cytotoxicity” value is on record?
A: 9.13% (inactive)

Q: With `CCCCOc1cc(C(=O)OCCN(CC)CC)ccc1N` as the compound, how does the “activity change, negative = cytotoxicity” value read?
A: 16.5% [at 39.1 µM] (inactive)

Q: With `O=c1c2ccccc2nnn1CCl` as the compound, how does the “activity change, negative = cytotoxicity” value read?
A: 15.2% (inactive)

Q: Which “activity change, negative = cytotoxicity” value does the source give for `CCOc1ccc(NC(=O)CC(C)=O)cc1` here?
A: 5.9% (inactive)

Q: With `O=C(O)C1CCC(C(=O)O)CC1` (stereo not given) as the compound, how does the “activity change, negative = cytotoxicity” value read?
A: 12.4% (inactive)

Q: With `CCOc1nc2cccc(C(=O)O)c2n1Cc1ccc(-c2ccccc2-c2nn[nH]n2)cc1` as the compound, how does the Potency read?
A: 29.8 µM (active)

Q: With `CCCc1ccccc1` as the compound, how does the “activity change, negative = cytotoxicity” value read?
A: 11.8% (inactive)

Q: For `CC(C(=O)O)c1ccc(-c2ccccc2)c(F)c1` (stereo not given), which Potency is on record?
A: inactive

Q: Which “activity change, negative = cytotoxicity” value does the source give for `COC(Cc1ccccc1)OC` here?
A: 18.1% (inactive)

Q: With `CCN1CCC[C@H]1CNC(=O)c1c(OC)ccc(Br)c1OC` as the compound, how does the “activity change, negative = cytotoxicity” value read?
A: 13.9% (inactive)

Q: Which “activity change, negative = cytotoxicity” value does the source give for `C1CCC2OC2C1` (stereo not given) here?
A: 10.7% [at 95.3 µM] (inactive)

Q: Which “activity change, negative = cytotoxicity” value does the source give for `COc1cc(C(C)(C)C)c(O)c(C(C)(C)C)c1` here?
A: -29.4% (inactive)

Q: For `CC(C(=O)O)c1ccc(C(=O)c2ccccc2)s1` (stereo not given), which “activity change, negative = cytotoxicity” value is on record?
A: -20.1% [at 39.1 µM] (inactive)

Q: Which “activity change, negative = cytotoxicity” value does the source give for `CCCCCCOC(=O)CCC` here?
A: 14.9% (inactive)

Q: With `CN1CCC(=C2c3ccccc3C=Cc3ccccc32)CC1` as the compound, how does the “activity change, negative = cytotoxicity” value read?
A: 12% (inactive)

Q: With `CC(C)(C)c1cc(CO)cc(C(C)(C)C)c1O` as the compound, how does the “activity change, negative = cytotoxicity” value read?
A: -17.9% [at 95.3 µM] (inactive)

Q: With `Nc1nc(N)c2nc(CNc3ccc(C(=O)N[C@@H](CCC(=O)O)C(=O)O)cc3)cnc2n1` as the compound, how does the Potency read?
A: inactive and 45.3 nM (active)

Q: Which “activity change, negative = cytotoxicity” value does the source give for `O=C1c2cccc(O)c2C(=O)c2c(O)cc(CO)cc21` here?
A: 15.2% (inactive)

Q: Which “activity change, negative = cytotoxicity” value does the source give for `O=C(C(=O)c1ccc(Br)cc1)c1ccc(Br)cc1` here?
A: 23.6% [at 39.1 µM] (inactive)

Q: Which “activity change, negative = cytotoxicity” value does the source give for `CCCC[C@H]1CN(CC2CCOCC2)C(=O)OC12CCN(C1(C)CCN(C(=O)c3c(C)ncnc3C)CC1)CC2` here?
A: -22.2% (inactive)

Q: For `CCCCCCc1ccc(N)cc1`, which “activity change, negative = cytotoxicity” value is on record?
A: -5.17% (inactive)

Q: For `CN(C)CCCOc1nn(Cc2ccccc2)c2ccccc12`, which “activity change, negative = cytotoxicity” value is on record?
A: 20.8% [at 39.1 µM] (inactive)

Q: For `CCC(C)N(C)C(=O)c1cc2ccccc2c(-c2ccccc2Cl)n1` (stereo not given), which “activity change, negative = cytotoxicity” value is on record?
A: -10.3% (inactive)
